Measured values taken from PubChem BioAssay AID1053197 (The Scripps Research Institute Molecular Screening Center, 2014).
The campaign covered roughly 370,000 compounds. About 2,600 (0.7%) were called active.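 Rule for the calls: active = inhibition above a cutoff: mean of compounds within the control limits plus 3 SD of those (cut at about 17% in these data); inactive = the rest.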 What follows is part of a selection rich in actives, with near analogues and random picks from the rest.

Biological target: Sialate O-acetylesterase (Homo sapiens) (UniProt Q9HAT2)
Sequence (Q9HAT2 whole entry, looked up): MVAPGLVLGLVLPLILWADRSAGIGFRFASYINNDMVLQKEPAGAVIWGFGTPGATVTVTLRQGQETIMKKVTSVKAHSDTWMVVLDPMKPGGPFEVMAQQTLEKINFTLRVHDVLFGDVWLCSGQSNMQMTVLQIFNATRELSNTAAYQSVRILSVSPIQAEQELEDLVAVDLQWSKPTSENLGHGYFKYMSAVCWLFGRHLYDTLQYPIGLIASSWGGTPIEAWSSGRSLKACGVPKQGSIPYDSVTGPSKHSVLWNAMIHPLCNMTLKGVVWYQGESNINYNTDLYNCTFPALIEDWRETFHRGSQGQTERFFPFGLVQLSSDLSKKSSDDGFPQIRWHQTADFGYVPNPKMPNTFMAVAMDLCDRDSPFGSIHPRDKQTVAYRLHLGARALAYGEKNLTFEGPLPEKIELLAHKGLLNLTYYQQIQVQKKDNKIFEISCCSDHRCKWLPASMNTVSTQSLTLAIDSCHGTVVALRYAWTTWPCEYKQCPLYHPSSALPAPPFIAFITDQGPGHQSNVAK
Experiment: human SIAE inhibitors, primary screen, biochemical, fluorescence polarization, FP-Rh probe, 1536-well HTS (AID 1053197);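 note: 0% = plate median of compound wells and 100% = probe without SIAE protein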
Settings: SIAE FP-Rh probe binding, at 9.66 µM, active compounds read high

| Compound | inhibition |
| --- | --- |
| Oc1ccc2ccc3cccc[n+]3c2c1 | 17.1% (active) |
| Cc1ccc(/C=N/NC(=S)NC2CCCCC2)o1 | 8.46% (inactive) |
| CC(C)CSc1nnc(-c2cccnc2)n1Cc1ccccc1 | 0.87% (inactive) |
| Cc1ccc(C2Nc3cccc4cccc(c34)N2)cc1 | 29.6% (active) |
| CCCCn1c(N)c(N(CC(C)C)C(=O)CN(C)S(=O)(=O)c2ccc(F)cc2)c(=O)[nH]c1=O | 2.93% (inactive) |
| CC(C)(C)NC(=O)C(c1cccnc1)N(C(=O)c1cnco1)c1ccc(C(C)(C)C)cc1 (configuration not stated) | 2.03% (inactive) |
| CC(=O)Nc1ccc(S(=O)(=O)N2CCN(C3CCCCCCC3)CC2)cc1 | 1.94% (inactive) |
| NS(=O)(=O)c1ccc(NC(=S)NNC(=O)c2cccs2)cc1 | 4.71% (inactive) |
| Cc1ccc(OCc2nnc(SC/C=C/c3ccccc3)n2Cc2ccco2)cc1 | 4.07% (inactive) |
| Cc1ccc(NC(=S)NNC(=O)CSc2nnc(SCc3ccccc3Cl)s2)cc1 | 5.21% (inactive) |
| C=CCN(C)CC#Cc1ccccc1 | 1.7% (inactive) |
| Cc1ccc(-n2c(COc3ccccc3)nnc2SCC(=O)Nc2ccc3c(c2)OCCO3)cc1 | -2.64% (inactive) |
| COc1ccccc1C(=O)NC1CCCCN(C(C)C)C1=O (configuration not stated) | 0.76% (inactive) |
| Cc1ccc(/C=N/NC(=O)c2cc3ccccc3cc2O)o1 | 21.5% (active) |
| NNc1nc2c(Cl)cccc2s1 | 17.2% (active) |
| CCOC(=O)CC1=CC(=O)Nc2ccccc2N1 | 2.76% (inactive) |
| O=C(CSc1nnc(COc2ccccc2)n1-c1ccc(Cl)cc1)Nc1ccc2c(c1)OCO2 | -2.77% (inactive) |
| O=C1CC(c2ccc3c(c2)OCO3)N=C2N(CC3CC3)C/C(=C/c3ccccc3)N12 (configuration not stated) | 6.68% (inactive) |
| COc1ccccc1/C=C/CN1CCC(CO)(Cc2ccccc2)CC1 | -3.81% (inactive) |
| CCOC(=O)C1CCN(C(=O)C(C)(C)NC(=O)Nc2ccccc2Cl)CC1 | -1.25% (inactive) |
| COc1ccc(C(=O)OCCN2CCN(C3CN(Cc4cn(Cc5ccccc5F)nn4)S(=O)(=O)C3)CC2)cc1OC (configuration not stated) | 3.42% (inactive) |
| CCC(c1ccc(NC(=O)OC(C)(C)C)cc1)c1cc(OC)cc(OC)c1 (configuration not stated) | -2.44% (inactive) |
